Experiment [1] in a line: antimalarial activity against Dd2 strain (AID 2302;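 active means growth inhibition above 50% at the single 2 µM test dose, taken to imply half-maximal potency below 2 µM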;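 further: 0% = DMSO untreated growth and 100% = chloroquine plus artemisinin killed control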). To be noted: P. falciparum Dd2 in RBCs, LDH growth readout, 72 h; at 2 µM; active compounds read high.
Experiment [2] is described as follows: HepG2 cytotoxicity, primary screen, cytotoxicity control for P. falciparum antimalarial project, cell-based, ATP luminescence (AID 2303;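 active means inhibition above 50%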;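 further: 0% = DMSO wells and 100% = digitonin-killed cells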). To be noted: HepG2 viability, 24-48 h, at 10 µM, active compounds read high.
The target of experiment [3] is L-lactate dehydrogenase (Plasmodium falciparum (isolate CDC / Honduras)) (UniProt Q27743). The experiment in a line: PfLDH activity inhibition – cell lysate, 3D7 strain, counter-screen for P. falciparum growth inhibition project (AID 2304).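 Further: 0% = vehicle and 100% = reference inhibitor.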 To be noted: P. falciparum 3D7 crude extract, LDH APAD/NBT absorbance; at 2 µM; active compounds read high. (The purpose of a counterscreen is to sort out artefacts and off-target activity.)
L-lactate dehydrogenase (Plasmodium falciparum (isolate CDC / Honduras)), sequence (Q27743 whole entry, looked up): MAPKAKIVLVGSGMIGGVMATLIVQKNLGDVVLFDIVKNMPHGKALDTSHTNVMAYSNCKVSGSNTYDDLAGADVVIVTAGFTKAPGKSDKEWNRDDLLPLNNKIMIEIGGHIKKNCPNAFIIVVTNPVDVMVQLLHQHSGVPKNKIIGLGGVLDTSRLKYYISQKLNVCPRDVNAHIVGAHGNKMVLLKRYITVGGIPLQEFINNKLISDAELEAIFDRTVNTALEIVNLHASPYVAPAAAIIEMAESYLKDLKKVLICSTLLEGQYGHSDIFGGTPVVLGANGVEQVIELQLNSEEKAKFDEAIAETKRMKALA

Experiment [4] can be described thus: inhibition of 3D7 malaria parasite growth – strain 3D7 (AID 2306).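 Further: 0% = DMSO wells and 100% = chloroquine plus artemisinin control wells.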 The note with it: P. falciparum 3D7 erythrocytic growth, LDH absorbance, 72 h; at 2 µM; active compounds read high.
Experiment [5] concerns the target Calcium-dependent protein kinase 1 (Plasmodium falciparum (isolate 3D7)) (UniProt P62344). Nature of the experiment: PfCDPK1 kinase inhibitors, biochemical, TCAMS library (AID 1159585; cut-off not given, nearly all actives have IC50 up to about 0.98 µM;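 further: inhibitors leave more ATP so luminescence rises with inhibition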). The note with it: recombinant PfCDPK1, Kinase-Glo ATP depletion luminescence.
In experiment [6] the target is Plasmodium falciparum protein kinase 6 (PK6, PF3D7_1337100) (UniProt Q8IDW1). The experiment in a line: PfPK6 kinase inhibitors, biochemical, TCAMS library (AID 1159586). To be noted: recombinant PfPK6, Kinase-Glo ATP depletion luminescence. On the technique in general: Kinase-Glo measures the ATP left after a reaction by luminescence.
Plasmodium falciparum protein kinase 6 (PK6, PF3D7_1337100), sequence (Q8IDW1 1-305): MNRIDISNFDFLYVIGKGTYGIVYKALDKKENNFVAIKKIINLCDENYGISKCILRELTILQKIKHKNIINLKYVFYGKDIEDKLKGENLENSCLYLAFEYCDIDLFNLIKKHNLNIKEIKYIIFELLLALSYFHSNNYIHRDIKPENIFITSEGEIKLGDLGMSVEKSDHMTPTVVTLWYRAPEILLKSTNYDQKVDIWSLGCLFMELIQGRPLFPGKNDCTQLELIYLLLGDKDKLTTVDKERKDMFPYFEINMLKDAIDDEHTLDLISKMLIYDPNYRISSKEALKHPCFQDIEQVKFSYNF
The target in experiment [7] is Protein kinase 7 (PK7), Plasmodium falciparum 3D7 (PF3D7_0213400) (UniProt Q7YTF7). Nature of the experiment: inhibition of Plasmodium PK7 catalytic activity – biochemical, TCAMS antimalarial set, Kinase-Glo luminescence (AID 1159587). The note with it: recombinant PfPK7, Kinase-Glo ATP depletion luminescence.
Protein kinase 7 (PK7), Plasmodium falciparum 3D7 (PF3D7_0213400), sequence (Q7YTF7 1-343): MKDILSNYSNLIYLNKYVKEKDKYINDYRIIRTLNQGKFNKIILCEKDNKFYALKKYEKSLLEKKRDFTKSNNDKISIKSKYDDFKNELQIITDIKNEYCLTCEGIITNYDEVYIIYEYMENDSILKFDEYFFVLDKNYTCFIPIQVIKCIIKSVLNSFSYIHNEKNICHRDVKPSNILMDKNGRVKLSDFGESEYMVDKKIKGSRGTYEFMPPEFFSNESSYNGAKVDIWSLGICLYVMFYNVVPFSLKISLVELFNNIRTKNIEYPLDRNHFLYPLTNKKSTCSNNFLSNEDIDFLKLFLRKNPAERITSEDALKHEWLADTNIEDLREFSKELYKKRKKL
The target in experiment [8] is Calcium-dependent protein kinase 4 (Plasmodium falciparum (isolate 3D7)) (UniProt Q8IBS5). The experiment in a line: PfCDPK4 kinase inhibitors, biochemical, TCAMS library (AID 1159588; cut-off not given, nearly all actives have IC50 up to about 0.91 µM). The note with it: recombinant PfCDPK4, Kinase-Glo ATP depletion luminescence.
Calcium-dependent protein kinase 4 (Plasmodium falciparum (isolate 3D7)), sequence (Q8IBS5 whole entry, looked up): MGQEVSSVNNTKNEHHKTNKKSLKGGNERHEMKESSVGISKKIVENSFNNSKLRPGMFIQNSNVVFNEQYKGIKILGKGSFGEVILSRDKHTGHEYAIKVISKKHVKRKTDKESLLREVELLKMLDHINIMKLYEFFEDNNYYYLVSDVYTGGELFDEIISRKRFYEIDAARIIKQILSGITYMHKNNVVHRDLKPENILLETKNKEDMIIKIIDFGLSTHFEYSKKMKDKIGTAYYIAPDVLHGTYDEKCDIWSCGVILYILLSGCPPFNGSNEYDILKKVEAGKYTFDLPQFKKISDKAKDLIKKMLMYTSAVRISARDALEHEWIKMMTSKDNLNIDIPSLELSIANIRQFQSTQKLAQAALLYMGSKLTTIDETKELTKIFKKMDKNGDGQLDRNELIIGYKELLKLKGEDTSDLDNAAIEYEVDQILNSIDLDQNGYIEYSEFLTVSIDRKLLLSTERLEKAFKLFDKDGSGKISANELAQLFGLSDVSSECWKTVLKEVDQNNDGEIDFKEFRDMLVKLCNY

Each structure is given as a SMILES string. Values without a mark were called inactive. For some assays here: Entries with a potency or affinity are not part of this list. The source made the active and inactive calls. Unless noted, how the calls were made is not given here.

The source of these data is PubChem BioAssay.

Calcium-dependent protein kinase 1 (Plasmodium falciparum (isolate 3D7)), sequence (P62344 whole entry, looked up): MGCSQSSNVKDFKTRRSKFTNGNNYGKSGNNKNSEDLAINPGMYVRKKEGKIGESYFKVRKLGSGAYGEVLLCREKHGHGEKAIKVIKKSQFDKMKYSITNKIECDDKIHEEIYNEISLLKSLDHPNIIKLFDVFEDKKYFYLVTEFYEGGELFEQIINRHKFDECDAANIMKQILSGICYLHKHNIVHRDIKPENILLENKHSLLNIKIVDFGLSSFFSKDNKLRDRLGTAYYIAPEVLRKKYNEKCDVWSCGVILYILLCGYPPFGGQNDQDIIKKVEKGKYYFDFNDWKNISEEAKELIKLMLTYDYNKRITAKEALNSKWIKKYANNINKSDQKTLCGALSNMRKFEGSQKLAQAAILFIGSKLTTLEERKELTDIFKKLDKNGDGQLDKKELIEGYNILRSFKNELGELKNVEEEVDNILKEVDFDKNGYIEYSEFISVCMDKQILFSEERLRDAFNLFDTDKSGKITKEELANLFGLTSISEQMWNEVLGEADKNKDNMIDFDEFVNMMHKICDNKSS

By inhibition is commonly meant the drop in the measured response relative to a control, in per cent. Consider `COc1ccc2nc(NC3=NC4(c5ccccc5)N=C(Nc5nc6ccc(OC)cc6[nH]5)NC4(c4ccccc4)N3)[nH]c2c1` (configuration not stated), for which the growth inhibition was 85% (active) in experiment [1] and 100% (active) in experiment [4]. Also, the inhibition in experiment [2] is -5%; in experiment [3] it was -6%. The result in experiment [5], in experiment [6], in experiment [7] and in experiment [8] was inactive.
In the case of `O=C(NCc1ccc(Cl)c(Cl)c1)c1cc(CNC2CCNCC2)ccc1O`, the growth inhibition in experiment [1] is 2%; in experiment [4] it was 82% (active). The inhibition in experiment [2] is 2%; in experiment [3] it was 4%. The result in experiment [5], in experiment [6], in experiment [7] and in experiment [8] was inactive.
Regarding `COc1cc2c(cc1S(=O)(=O)c1ccc(NC(=O)c3ccc4ccccc4c3)cc1)CCN(C)CC2`, the figures for the growth inhibition in experiment [1] and in experiment [4] were 28% and 99% (active), respectively. Further, the inhibition is 2% in experiment [2] and -4% in experiment [3]. Besides, the result in experiment [5], in experiment [6], in experiment [7] and in experiment [8] was inactive.
As for `CCOc1cc(CC)ccc1C1CCN(CCN2CCC(CNC(=O)c3ccc(-c4ccc(C#N)cc4)cc3)CC2)CC1`, the growth inhibition in experiment [1] is 100% (active); in experiment [4], 89% (active). Further, the results for the inhibition in experiment [2] and in experiment [3] were 53% (active) and 5%, respectively. The outcome in experiment [5], in experiment [6], in experiment [7] and in experiment [8] was inactive.
Consider `CC(=O)c1nccc(C)c1N`, for which the growth inhibition in experiment [1] is -1%; in experiment [4] it was 92% (active). Moreover, the inhibition was 10% in experiment [2] and 1% in experiment [3]. In addition, the result in experiment [5], in experiment [6], in experiment [7] and in experiment [8] was inactive.
For `COc1ccc2nccc(N3CCC(NCCNS(=O)(=O)c4ccc5c(c4)NC(=O)CS5)C3)c2n1` (configuration not stated), the growth inhibition in experiment [1] is 18%; in experiment [4], 97% (active). In addition, the inhibition was 12% in experiment [2] and 2% in experiment [3]. Further, the result in experiment [5], in experiment [6], in experiment [7] and in experiment [8] was inactive.
Turning to `Cc1ccc2c(Cc3cnc(N)nc3N)cc(C)c(N)c2n1`, the results for the growth inhibition in experiment [1] and in experiment [4] were 92% (active) and 91% (active), respectively. The inhibition in experiment [2] was -19%; in experiment [3], -2%. The result in experiment [5], in experiment [6], in experiment [7] and in experiment [8] was inactive.
On to `O=C(NC1CCCCC1)c1ccc(O)c(-c2cccc(C(F)(F)F)c2)c1`, for which the figures for the growth inhibition in experiment [1] and in experiment [4] were 87% (active) and 97% (active), respectively. Moreover, the values for the inhibition in experiment [2] and in experiment [3] were 8% and 0%, respectively. Moreover, the result in experiment [5], in experiment [6], in experiment [7] and in experiment [8] was inactive.
`CCOC(=O)c1ccc(NC(=O)Nc2cccc(-c3ccc(-c4nc5ccc(F)cc5[nH]4)cc3)c2)cc1`: the growth inhibition was 97% (active) in experiment [1] and 101% (active) in experiment [4]. The inhibition in experiment [2] was 40%; in experiment [3], 1%. For the same compound, the result in experiment [5], in experiment [6], in experiment [7] and in experiment [8] was inactive.
For the compound `O=C(NC(c1ccccc1)c1ccc2cccnc2c1O)c1ccccc1` (configuration not stated), the growth inhibition in experiment [1] was 63% (active); in experiment [4] it was 94% (active). For the same compound, the inhibition in experiment [2] is 53% (active); in experiment [3] it was -4%. For the same compound, the result in experiment [5], in experiment [6], in experiment [7] and in experiment [8] was inactive.
For the compound `CC1(C)N=C(N)N=C(N)N1OCC1CCCCC1`, the growth inhibition in experiment [1] was 97% (active); in experiment [4], 94% (active). Moreover, the inhibition in experiment [2] was 67% (active); in experiment [3], 4%. Moreover, the outcome in experiment [5], in experiment [6], in experiment [7] and in experiment [8] was inactive.
Take `Nc1nc(-c2ccc3c(Nc4ccc(F)c(Cl)c4)ccnc3c2)cs1`: the growth inhibition in experiment [1] was 88% (active); in experiment [4], 100% (active). Further, the inhibition was 13% in experiment [2] and 0% in experiment [3]. The result in experiment [5], in experiment [6], in experiment [7] and in experiment [8] was inactive.
As for `COc1cc2c(c(OC)c1[N+](=O)[O-])C=CC1(O2)N(C)c2ccc([N+](=O)[O-])cc2C1(C)C` (configuration not stated), the growth inhibition in experiment [1] was 89% (active); in experiment [4], 92% (active). In addition, the inhibition in experiment [2] was -13%; in experiment [3], -5%. Besides, the result in experiment [5], in experiment [6], in experiment [7] and in experiment [8] was inactive.
On to `CCn1ccc2c(N3CCCS3(=O)=O)cc(C(=O)N[C@@H](Cc3ccccc3)[C@H](O)CNC(C)(C)CCCC(C)C)cc21`, for which the growth inhibition is 98% (active) in experiment [1] and 97% (active) in experiment [4]. Moreover, the inhibition in experiment [2] was 8%; in experiment [3], 0%. The result in experiment [5], in experiment [6], in experiment [7] and in experiment [8] was inactive.
Turning to `COc1ccc2nccc([C@@H](O)CN3CCC(NC(=O)c4ccc(Oc5ccccc5)cc4)CC3)c2c1`, the growth inhibition in experiment [1] was 13%; in experiment [4], 82% (active). Further, the results for the inhibition in experiment [2] and in experiment [3] were 39% and 2%, respectively. The outcome in experiment [5], in experiment [6], in experiment [7] and in experiment [8] was inactive.
As for `CC(C)c1ccc(OCC(O)CN(CCN2CCOCC2)C(=O)Nc2ccc(Br)cc2)cc1` (configuration not stated), the growth inhibition in experiment [1] is 44%; in experiment [4] it was 98% (active). The inhibition in experiment [2] was 6%; in experiment [3], -2%. Also, the result in experiment [5], in experiment [6], in experiment [7] and in experiment [8] was inactive.
Take `OC1CCC(Nc2ccc3ncc(-c4ccc5ccccc5c4)n3n2)CC1` (configuration not stated): the growth inhibition in experiment [1] was 94% (active); in experiment [4] it was 95% (active). Moreover, the values for the inhibition in experiment [2] and in experiment [3] were 52% (active) and 3%, respectively. Also, the outcome in experiment [5], in experiment [6], in experiment [7] and in experiment [8] was inactive.
Turning to `Cc1cc(N(C)C)nc(Nc2ccc(NC(=O)c3ccccc3C)cc2)n1`, the growth inhibition is 16% in experiment [1] and 93% (active) in experiment [4]. For the same compound, the inhibition in experiment [2] is -5%; in experiment [3], -2%. The result in experiment [5], in experiment [6], in experiment [7] and in experiment [8] was inactive.
For `O=C(NCC1CCC(C(=O)NCCc2ccc(Cl)c(Cl)c2)CC1)c1ccc(O)c(-c2ccc(Cl)c(Cl)c2)c1` (configuration not stated), the results for the growth inhibition in experiment [1] and in experiment [4] were 12% and 94% (active), respectively. In addition, the inhibition was -5% in experiment [2] and -1% in experiment [3]. Also, the result in experiment [5], in experiment [6], in experiment [7] and in experiment [8] was inactive.
